Test systems include NCI-H23 lung; NCI-H226 lung; NCI-H322M lung; HOP-62 NSCLC; NCI-H460 lung; HOP-92 NSCLC; NCI-H522 lung; A549/ATCC NSCLC; 786-0 renal; COLO 205 colon; DU-145 prostate; K-562 leukemia; MALME-3M melanoma; MDA-MB-231 breast; RXF 393 renal; SF-268 CNS; SF-295 CNS; SF-539 CNS; UACC-257 melanoma; M14 melanoma.
What all share (assay): NCI-60 one-dose screen, 48 h (100 = growth as untreated, 0 = no growth, -100 = all killed)
What all share (settings): 10 µM unless noted

Compounds without any hit were thinned out: in the full panel of roughly 83,000, 20% have a hit.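 The endpoint reported here, percent growth, reads 100 for growth as untreated, 0 for no net growth and -100 for all cells dead.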 Unmarked numbers belong to inactive results. Active and inactive are the calls of the source. The calls were made as follows: active = growth percent below 10; inactive = the rest.

Consider `COc1ccc2c(c1)OC13Oc4cc(OC)ccc4C=C1CCCC3=C2`, for which the growth in the test with NCI-H23 lung was 48.3%; with NCI-H226 lung, 64.1%; with NCI-H322M lung, 80.8%; in the test with HOP-62 NSCLC, 41.4%; in the test with NCI-H460 lung, 14.3%; in the test on HOP-92 NSCLC, 26.6%. The growth in the test on NCI-H522 lung is 20.4%; in the test with A549/ATCC NSCLC, 75%; with 786-0 renal, 38.7%; with COLO 205 colon it was -9.95% (active); in the test on DU-145 prostate, 33.9%; with K-562 leukemia, 23.5%. For the same compound, the growth in the test with MALME-3M melanoma was 70.3%; in the test on MDA-MB-231 breast it was 32%; in the test with RXF 393 renal, 16%; in the test on SF-268 CNS, 38.5%; in the test with SF-295 CNS it was 78.6%; with SF-539 CNS it was 84.5%. Besides, the growth with UACC-257 melanoma was 52.5%; with M14 melanoma it was 31.5%.

Turning to `C#CC(=O)Nc1cccc(Nc2nc3c(c(NCc4ccccc4)n2)CCCC3)c1`, the growth in the test with NCI-H23 lung was -61.2% (active); in the test on NCI-H226 lung it was -31.4% (active); in the test on NCI-H322M lung, -56.9% (active); in the test on HOP-62 NSCLC, -82.8% (active); in the test on NCI-H460 lung, -57.8% (active); with HOP-92 NSCLC, -71.7% (active). The growth in the test on NCI-H522 lung was -60.7% (active); with A549/ATCC NSCLC it was -48.5% (active); in the test on 786-0 renal, -90.3% (active); with COLO 205 colon, -68.9% (active); with DU-145 prostate it was -85.1% (active); in the test with K-562 leukemia it was -22.3% (active). Further, the growth with MALME-3M melanoma is -64.1% (active); in the test on MDA-MB-231 breast, -71.7% (active); in the test on RXF 393 renal it was -99.5% (active); in the test on SF-268 CNS it was -78.5% (active); in the test on SF-295 CNS, -84% (active); in the test with SF-539 CNS, -90.7% (active). The growth with UACC-257 melanoma is -90.6% (active); in the test on M14 melanoma, -88.2% (active).

Take `CC[C@H](CC[C@@H](C)[C@H]1CC[C@H]2[C@@H]3CC=C4C[C@@H](OCCc5nn[nH]n5)CC[C@]4(C)[C@H]3CC[C@]12C)C(C)C`: the growth in the test on NCI-H23 lung is 97.7%; in the test with NCI-H226 lung, 110%; in the test with NCI-H322M lung it was 101%; in the test with HOP-62 NSCLC it was 98.4%; with NCI-H460 lung, 109%; in the test with HOP-92 NSCLC, 147%. Besides, the growth was 82.9% in the test with NCI-H522 lung; 93.7% with A549/ATCC NSCLC; 101% in the test with 786-0 renal; 118% in the test on COLO 205 colon; 101% with DU-145 prostate; 92.4% in the test with K-562 leukemia. Moreover, the growth in the test with MALME-3M melanoma is 108%; in the test on MDA-MB-231 breast, 117%; with RXF 393 renal, 129%; in the test with SF-268 CNS, 100%; with SF-295 CNS, 98.1%; in the test on SF-539 CNS, 103%. Also, the growth with UACC-257 melanoma was 103%; in the test on M14 melanoma, 108%.

For the compound `O=C1C(=O)c2c(nc3ncccn23)-c2ccccc21`, the growth in the test with NCI-H23 lung was -49.4% (active); in the test on NCI-H226 lung, -83.2% (active); in the test on NCI-H322M lung, -96.7% (active); with HOP-62 NSCLC, -90.4% (active); in the test on NCI-H460 lung it was -49.3% (active); with HOP-92 NSCLC it was -84.1% (active). In addition, the growth in the test with NCI-H522 lung was -60.7% (active); with A549/ATCC NSCLC it was -35.6% (active); in the test with 786-0 renal it was -94.9% (active); in the test with COLO 205 colon, -70.7% (active); in the test on DU-145 prostate it was -96.8% (active); in the test on K-562 leukemia it was -43.5% (active). In addition, the growth in the test with MALME-3M melanoma is -96.9% (active); with MDA-MB-231 breast, -55.3% (active); in the test with RXF 393 renal, -97.2% (active); with SF-268 CNS it was -70.8% (active); in the test on SF-295 CNS it was -97.8% (active); in the test on SF-539 CNS, -98.3% (active). Besides, the growth was -95.4% (active) in the test with UACC-257 melanoma and -87% (active) with M14 melanoma.

On to `[O-][n+]1ccccc1CCN(O)CCc1cccc[n+]1[O-]`, for which the growth was 97.1% in the test on NCI-H23 lung; 85.7% in the test on NCI-H226 lung; 96.5% in the test with NCI-H322M lung; 94.1% with HOP-62 NSCLC; 115% with NCI-H460 lung; 86.8% with HOP-92 NSCLC. For the same compound, the growth was 81.5% in the test with NCI-H522 lung; 101% with A549/ATCC NSCLC; 101% in the test with 786-0 renal; 104% in the test with COLO 205 colon; 111% in the test with DU-145 prostate; 106% in the test on K-562 leukemia. The growth was 99.5% in the test on MALME-3M melanoma; 97.8% with MDA-MB-231 breast; 113% in the test with RXF 393 renal; 101% in the test with SF-268 CNS; 103% in the test on SF-295 CNS; 87% with SF-539 CNS. Also, the growth was 106% in the test with UACC-257 melanoma and 94.5% in the test on M14 melanoma.

For `CC(=O)c1cccc(NS(=O)(=O)c2cccc(C(=O)Nc3ccc(Br)cc3)c2)c1`, the growth was 29.4% [25 µM] in the test on NCI-H23 lung; 49.3% [25 µM] in the test on NCI-H226 lung; 73.4% [25 µM] in the test with NCI-H322M lung; 68.9% [25 µM] in the test on HOP-62 NSCLC; 63.4% [25 µM] with NCI-H460 lung; 33.9% [25 µM] in the test with HOP-92 NSCLC. Moreover, the growth with NCI-H522 lung is 48.8% [25 µM]; in the test with A549/ATCC NSCLC, 58% [25 µM]; with 786-0 renal, 56.2% [25 µM]; with COLO 205 colon, 61% [25 µM]; in the test on DU-145 prostate, 75.4% [25 µM]; with K-562 leukemia it was 33% [25 µM]. The growth in the test with MALME-3M melanoma was 42.1% [25 µM]; with MDA-MB-231 breast it was 73.8% [25 µM]; in the test on RXF 393 renal, 61.5% [25 µM]; in the test with SF-268 CNS, 51.4% [25 µM]; in the test on SF-295 CNS, 27.3% [25 µM]; with SF-539 CNS, 65.3% [25 µM]. The values for the growth in the test on UACC-257 melanoma and with M14 melanoma were 36.4% [25 µM] and 51.7% [25 µM], respectively.

For `O=S(=O)(NCCCNc1nccc(-c2c(-c3cccc(O)c3)nc3occn23)n1)c1ccc(F)cc1`, the growth is 88.6% with NCI-H23 lung; 110% with NCI-H226 lung; 103% with NCI-H322M lung; 117% with HOP-62 NSCLC; 80.9% with NCI-H460 lung; 116% in the test with HOP-92 NSCLC. The growth in the test with NCI-H522 lung is 77.7%; in the test on A549/ATCC NSCLC it was 88.8%; with 786-0 renal, 92.1%; in the test on COLO 205 colon, 35.5%; with DU-145 prostate, 85.8%; in the test with K-562 leukemia, 68.7%. Besides, the growth was 17.9% in the test on MALME-3M melanoma; 62.7% with MDA-MB-231 breast; 68% in the test with RXF 393 renal; 84.5% with SF-268 CNS; 101% in the test with SF-295 CNS; 101% in the test with SF-539 CNS. Besides, the growth is 19.7% with UACC-257 melanoma and 27.5% with M14 melanoma.

As for `N#Cc1ccc(-c2ccc3c(c2)NC(=O)/C3=C\c2ccc[nH]2)cc1`, the growth in the test with NCI-H23 lung is 36.4%; in the test on NCI-H226 lung it was 58.1%; with NCI-H322M lung it was 70%; in the test on HOP-62 NSCLC, 84.4%; in the test with NCI-H460 lung it was 76.2%; in the test with HOP-92 NSCLC, 36.4%. The growth in the test with NCI-H522 lung was 81.8%; in the test with A549/ATCC NSCLC, 104%; in the test with 786-0 renal it was 105%; in the test with COLO 205 colon, 93.9%; in the test on DU-145 prostate, 106%; in the test on K-562 leukemia it was 105%. Also, the growth with MALME-3M melanoma is 98%; in the test on MDA-MB-231 breast, 45.9%; in the test with RXF 393 renal it was 67.3%; with SF-268 CNS, 96.6%; with SF-295 CNS, 95.7%; with SF-539 CNS it was 101%. In addition, the growth in the test on UACC-257 melanoma is 112%; in the test with M14 melanoma, 102%.

For the origin of these results see PubChem BioAssay (NCI).
